# PubChem BioAssay (Tox21)
# Records with an inconclusive call do not appear. Calls of active or inactive are those of the source. The call rests on the fitted dose curve.
# Assay: p53 small molecule agonists, cell-based qHTS assay with human liver microsomes: qHTS cell viability counter screen (AID 1963579); further: nearly all actives have a fitted effect of over 45% in size
# Conditions: p53RE-bla HCT-116 viability, ATP luminescence, 16 h, HLM; series mostly up to 66 µM; activity change, negative = cytotoxicity: at the top concentration
# Text: National Center for Advancing Translational Sciences [NCATS]
# Division of Preclinical Innovation [DPI]
# U.S. Environmental Protection Agency [EPA]
# National Institutes of Environmental Health Sciences [NIEHS]
# National Toxicology Program [NTP]
# U.S. Food and Drug Administration [FDA]
# p53, a tumor suppressor protein, is activated following cellular insult, including DNA damage and other cellular stresses. The activation of p53 regulates cell fate by inducing DNA repair, cell cycle arrest, apoptosis, or cellular senescence. The activation of p53, therefore, is a good indicator of DNA damage and other cellular stresses. […] The activation of the reporter gene under culture conditions can be detected by fluorescence intensity. This cell line was used to screen the Tox21 10K compound library in the condition of presence of human liver microsomes and to identify agonists that activate the p53 signaling pathway after in vitro metabolic activation (Ooka et al., Archive of Toxicology 96:1975-1987, 2022).
# Tox21 Assay Protocol Summary:
# The p53RE-bla cells were dispensed at 4,000cells/3ul/well in 1536-well black-clear bottom plates. After the assay plates were incubated at 37 C, 5% CO2 incubator for 5 hours, 23 nL of compounds dissolved in DMSO, positive controls or DMSO only was transferred to the assay plate. Following compound addition, 3 uL of human liver microsomes (XenoTech, Kansas City, KS) at final concentration of 0.5 mg/mL and 1uL of B-Nicotinamide adenine dinucleotide 2'-phosphate (NADPH) at final concentration of 0.5 mg/mL were transferred to the assay plate. The plates were incubated at 37 C for 16 hours. 1 uL of LiveBLAzer detection mixture was added to each well and the plates were incubated at room temperature in the dark for 2 h. Fluorescence intensity at 460 and 530 nm emission and 405 nm excitation were measured by an Envision plate reader. For cell viability readout that measures cytotoxicity, 4 ul/well of CellTiter-Glo reagent was added into the assay plates using a Flying Reagent Dispenser. After 30 min incubation at room temperature, the luminescence intensity in the plates was measured using a ViewLux plate reader.
# On the % scale 0 is the no-effect control and ±100 the full control effect; potency means the concentration at half of the fitted maximal effect.
SMILES,"activity change, negative = cytotoxicity",Potency
O=c1[nH]c2cc(Cl)ccc2n1C1CCNCC1,12.1% [at 30.3 µM] (inactive),
CC(C)(C)NC[C@H](O)c1ccc(O)cc1Cl,-0.517% [at 30.3 µM] (inactive),
CCN(CC)C(=O)N[C@@H]1C=C2c3cccc4[nH]cc(c34)C[C@@H]2N(C)C1,4.34% [at 30.3 µM] (inactive),
CCCCC(CC)COC(=O)c1ccccc1C(=O)OCC(CC)CCCC (stereo not given),2.84% (inactive),
IC(I)=C(I)I,,16.2 µM (active)
COc1ccc(C(c2ccc(OC)cc2)C(Cl)(Cl)Cl)cc1,0.42% (inactive),
CN(C)C(=S)[S-].CN(C)C(=S)[S-].[Cu+2],-25.4% [at 13.5 µM] (inactive),
O=C(CCl)Nc1ccccc1,-10.5% (inactive),
II,1.74% (inactive),
N#CC(C#N)=NNc1cccc(Cl)c1,,5.13 µM (active)
C#CCC1=C(C)C(OC(=O)C2C(C=C(C)C)C2(C)C)CC1=O (stereo not given),4.12% (inactive),
O=C(O)c1c(Cl)ccc2cc(Cl)cnc12,-3.48% (inactive),
[F][Sn]([c]1ccccc1)([c]1ccccc1)[c]1ccccc1,,2.29 µM (active)
N#C/C=C/c1ccccc1,2.26% (inactive),
CCCCCCCCc1ccc(O)cc1,,36.6 µM (active)
N#Cc1c2ccccc2cc2ccccc12,-0.574% (inactive),
c1ccc2nc(N3CCNCC3)ccc2c1,-1.13% [at 30.3 µM] (inactive),
CCOP(=S)(OCC)Oc1cc(C)nc(N(CC)CC)n1,-5.54% (inactive),
COC(=O)COc1ccc(Cl)cc1Cl,-5.53% (inactive),
CCC1(CCC(C)C)C(=O)NC(=O)NC1=O,5.33% (inactive),

SMILES,"activity change, negative = cytotoxicity",Potency
COC(=O)C(C)N(C(=O)c1ccco1)c1c(C)cccc1C (stereo not given),3.58% (inactive),
CN1CCC(O)(c2ccc(F)cc2)C(C(=O)c2ccc(F)cc2)C1 (stereo not given),13.1% [at 30.3 µM] (inactive),
NCCc1cc(O)c(O)cc1O,2.72% [at 30.3 µM] (inactive),
CN1CCc2cc3c(cc2C1O)OCO3 (stereo not given),3% (inactive),
O=C(NC(=O)c1cc(F)c(F)cc1Cl)Nc1cc(F)ccc1N1CCC(C(=O)O)CC1,12.8% [at 30.3 µM] (inactive),
BrC(Br)C(Br)(Br)Br,-27.2% (inactive),
C=CC(=O)OCC(COC(=O)C=C)(COC(=O)C=C)COC(=O)C=C,,4.08 µM (active)
C=C(Cl)CSC(=S)N(CC)CC,-16.2% (inactive),
CC1(C)CCC(Cc2ccc(Cl)cc2)C1(O)Cn1cncn1 (stereo not given),,45.8 µM (active)
O=S(=O)(O)c1cc(O)ccc1O,2.32% (inactive),
CCC(COC(=O)c1cc(OC)c(OC)c(OC)c1)(c1ccccc1)N(C)C (stereo not given),0.0821% [at 30.3 µM] (inactive),
Cn1[nH]nnc1=S,5.91% (inactive),
Cc1cc(C)cc(OP(=O)(Oc2cc(C)cc(C)c2)Oc2cc(C)cc(C)c2)c1,-6.85% (inactive),
O=C(O)[C@H](O)[C@@H](O)C(=O)O,-19.4% (inactive),
CC(C)=CC1C(C(=O)OC(C#N)c2cccc(Oc3ccccc3)c2)C1(C)C (stereo not given),-7.23% (inactive),
ClCc1ccc(Cl)cc1Cl,11.6% (inactive),
CCOP(=S)(OCC)Oc1ncn(-c2ccccc2)n1,3.39% (inactive),
ClC(Cl)C(Cl)(Cl)Cl,2.05% (inactive),
CCc1cccc(C)c1N(C(=O)CCl)[C@@H](C)COC,0.0817% (inactive),
CCOC(=O)/C=C(C)/C=C/C[C@@H](C)CCCC(C)C,-1.73% (inactive),
